Test results published in PubChem BioAssay (Tox21).
Results filed as inconclusive are left out. Active and inactive are the calls of the source. Unless noted, calls follow the shape of the full dose curve.

Tests used:
[1] = Nuclear factor erythroid 2-related factor 2/antioxidant responsive element (Nrf2/ARE) small molecule agonists: qHTS cell viability counter screen in human keratinocytes (AID 1919968; active = well fitted curve in the direction sought with a large enough effect in the repeat runs; an effect the other way counts as inactive or inconclusive; also: nearly all actives have a fitted effect of over 55% in size)
Summary of the method: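 Measured as CellTiter-Fluor fluorescence, this readout tracks cytotoxicity in the same wells as the ARE-luciferase screen. HaCaT reporter cells (1,500/well) received compounds after a 5 h pre-incubation and were exposed for 23 h.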

[2] = Nuclear factor erythroid 2-related factor 2/antioxidant responsive element (Nrf2/ARE) small molecule agonists: luciferase reporter gene qHTS assay in human keratinocytes (AID 1919969); also: nearly all actives have a fitted effect of over 35% in size
[3] = molecular target: Gonadotropin-releasing hormone receptor (Homo sapiens) (UniProt P30968); test: Human gonadotropin-releasing hormone receptor (GnRHR) small molecule agonists, calcium flux assay in GnRHR-HEK293 cells (AID 1920063); also: nearly all actives have a fitted effect of over 35% in size
Summary of the method: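 Fluorescence kinetics (480 nm excitation, 540 nm emission; 3 min, 1 s steps) report calcium mobilisation in human GnRHR-HEK293 cells in agonist mode. Dye incubation: 1 h, 37 C.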

[4] = molecular target: KiSS-1 receptor (Homo sapiens) (UniProt Q969F8); test: Human kisspeptin (KISS1R) small molecule agonists, calcium flux assay in KISS1R-HEK293 cells (AID 1920064; active = well fitted curve in the direction sought with a large enough effect in the repeat runs; an effect the other way counts as inactive or inconclusive)
Summary of the method: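 Measures KISS1R agonism through calcium-sensitive dye fluorescence in stably transfected HEK293 cells, read for 3 min after pin-tool compound delivery; 15-point titrations in triplicate.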

[5] = G protein-coupled receptor (GPCR) small molecule agonists, calcium flux assay: HEK293 wild type cell line counter screen (AID 1920065)
Summary of the method: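 Readout: fluorescence at 480 nm excitation/540 nm emission, sampled at 1 s intervals for 3 min. Cells had been cultured 18 h, then dye-loaded 1 h at 37 C before compound or ATP addition.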

[6] = p53 small molecule agonists, cell-based qHTS assay with human liver microsomes (AID 1963577)
Summary of the method: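 Fluorescence of the beta-lactamase reporter in p53RE-bla cells, detected with LiveBLAzer substrate (2 h, room temperature, dark), served as the read-out after 16 h compound exposure at 37 C with human liver microsomes and NADPH, each 0.5 mg/mL final.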

[7] = p53 small molecule agonists, cell-based qHTS assay with rat liver microsomes (AID 1963578)
Summary of the method: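 Cells carrying a p53 response element–beta-lactamase reporter were plated and rested 5 h, then dosed with compound in DMSO plus rat liver microsomes and NADPH, each at 0.5 mg/mL final. After 16 h at 37 C, LiveBLAzer substrate was added for 2 h.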

[8] = p53 small molecule agonists, cell-based qHTS assay with human liver microsomes: qHTS cell viability counter screen (AID 1963579); also: nearly all actives have a fitted effect of over 45% in size
Summary of the method: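 Cytotoxicity counter screen: p53RE-bla, 4,000 cells/well; 5 h settle, 37 C/5% CO2; cpd + HLM 0.5 mg/mL + NADPH 0.5 mg/mL (final); 16 h, 37 C; CellTiter-Glo, 30 min RT, luminescence.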

[9] = p53 small molecule agonists, cell-based qHTS assay with rat liver microsomes: qHTS cell viability counter screen (AID 1963580); also: nearly all actives have a fitted effect of over 45% in size
Summary of the method: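 HCT-116 p53RE-bla, 4,000 cells/well, 5 h pre-incubation; cpd + rat liver microsomes 0.5 mg/mL + NADPH 0.5 mg/mL (final); 16 h, 37 C; CellTiter-Glo, 30 min RT; luminescence.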

[10] = p53 small molecule agonists, cell-based qHTS assay: qHTS cell viability counter screen (AID 1963581); also: nearly all actives have a fitted effect of over 45% in size
Summary of the method: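 In the same plates used for the p53 bla reporter, HCT-116 cells given compounds for 16 h at 37 C received CellTiter-Glo; luminescence was recorded 30 min later at room temperature.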

[11] = p53 small molecule agonists, cell-based qHTS assay (AID 1963582; active = well fitted activation curve with a large enough effect in the signal ratio in the repeat runs, not every such curve was filed as active; the % refers to the signal ratio)
Summary of the method: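 Compounds are pin-transferred in DMSO onto p53RE-bla cells and incubated 16 h at 37 C. The B/G FRET beta-lactamase substrate is then applied for 2 h at RT and fluorescence recorded.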

[12] = molecular target: 5-hydroxytryptamine receptor 2A (Homo sapiens) (UniProt P28223); test: 5-hydroxytryptamine receptor 2A (HTR2A) small molecule antagonists, cell-based qHTS assay (AID 1963586); also: nearly all actives have a fitted effect of over 45% in size
Summary of the method: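 Antagonist-mode intracellular calcium assay: DOI (4 nM) added after 5 min compound pre-incubation at room temperature to dye-loaded HTR2A-CHO cells. Fluorescence followed for 3 min, sampled every second.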

[13] = molecular target: 5-hydroxytryptamine receptor 2A (Homo sapiens) (UniProt P28223); test: 5-hydroxytryptamine receptor 2A (HTR2A) small molecule agonists, cell-based qHTS assay (AID 1963587); also: nearly all actives have a fitted effect of over 30% in size
Summary of the method: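 Kinetic calcium-flux fluorescence (2 min, 1 sec intervals) after compound addition in agonist mode. HTR2A-CHO cells were cultured 18 h, then dye-loaded 1 h at 37 C.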

[14] = molecular target: Muscarinic acetylcholine receptor M1 (Homo sapiens) (UniProt P11229); test: Cholinergic receptor muscarinic 1 (CHRM1) small molecule antagonists, cell-based qHTS assay (AID 1963588); also: nearly all actives have a fitted effect of over 40% in size
Summary of the method: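 CHRM1-CHO calcium-flux assay, antagonist mode. Cells were seeded 18 h, dye-loaded 1 h at 37 C and given compound for 5 min at RT, then acetylcholine was added at 50nM. FDSS fluorescence was read 3 min; 15 concentrations, three runs.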

[15] = molecular target: Muscarinic acetylcholine receptor M1 (Homo sapiens) (UniProt P11229); test: Cholinergic receptor muscarinic 1 (CHRM1) small molecule agonists, cell-based qHTS assay (AID 1963589); also: nearly all actives have a fitted effect of over 35% in size
Summary of the method: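 Each compound was tested at 15 concentrations across three independent runs on dye-loaded CHO cells stably expressing human CHRM1, reading intracellular calcium fluorescence kinetically at 1 sec intervals.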

[16] = cAMP Responsive Elements (CRE) small molecule agonists, cell-based qHTS assay (AID 1963590)
Summary of the method: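 Cell line: CRE-bla HEK 293T; medium DMEM/10% dialyzed FBS/0.1 mM NEAA/1 mM pyruvate/25 mM HEPES; 3 h compound exposure; beta-lactamase FRET readout after 2 h substrate loading at RT.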

[17] = molecular target: Beta-2 adrenergic receptor (Homo sapiens) (UniProt P07550); test: Adrenergic beta2 receptor (ADRB2) small molecule antagonists, cell-based qHTS assay (AID 1963592); also: series mostly up to about 92 µM; nearly all actives have a fitted effect of over 50% in size
Summary of the method: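 Cells (CHO, stable ADRB2 overexpression) incubated 18-20hr at 37C; compounds added from DMSO; agonist mix (1nM isoproterenol, 100uM IBMX, 25uM Ro-20-1724) added; 0.5hr RT; d2-cAMP and anti-cAMP-cryptate added; 1hr RT; 665/615 nm read.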

[18] = molecular target: D(2) dopamine receptor (Homo sapiens) (UniProt P14416); test: Dopamine D2 receptor (DRD2) small molecule agonists, cell-based qHTS assay (AID 1963594); also: nearly all actives have a fitted effect of over 35% in size
Summary of the method: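 cAMP accumulation in DRD2-HEK293 cells measured by HTRF after 1 h detection; compounds added 10 min before NKH477 (200nM […]) forskolin-analogue stimulation, 30 min at room temperature, with Ro20-1724 present at 0.1 mM final.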

[19] = molecular target: D(2) dopamine receptor (Homo sapiens) (UniProt P14416); test: Dopamine D2 receptor (DRD2) small molecule antagonists, cell-based qHTS assay (AID 1963595; active = well fitted inhibition curve with a large enough effect in the signal ratio in the repeat runs, with a control signal flat; the % refers to the signal ratio)
Summary of the method: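 Cells were plated and grown for 24 h at 37 °C. Ro20-1724 (0.1 mM final) went in first, then compound for 10 min. NKH477 (200 nM) with quinpirole (12 nM) followed for 30 min at RT, then HTRF detection reagents for 1 h.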

[20] = cAMP Responsive Elements (CRE) small molecule antagonists, cell-based qHTS assay (AID 1963591; active = well fitted inhibition curve with a large enough effect in the signal ratio in the repeat runs, not every such curve was filed as active; the % refers to the signal ratio)
Summary of the method: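 Inhibition of NKH477-driven (0.25 uM final) CRE-beta-lactamase signal in HEK293T cells, 3 h compound exposure at 37 °C, detected by FRET substrate fluorescence.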

Measured: Potency

Chain of D(2) dopamine receptor (Homo sapiens) (P14416 whole entry, looked up): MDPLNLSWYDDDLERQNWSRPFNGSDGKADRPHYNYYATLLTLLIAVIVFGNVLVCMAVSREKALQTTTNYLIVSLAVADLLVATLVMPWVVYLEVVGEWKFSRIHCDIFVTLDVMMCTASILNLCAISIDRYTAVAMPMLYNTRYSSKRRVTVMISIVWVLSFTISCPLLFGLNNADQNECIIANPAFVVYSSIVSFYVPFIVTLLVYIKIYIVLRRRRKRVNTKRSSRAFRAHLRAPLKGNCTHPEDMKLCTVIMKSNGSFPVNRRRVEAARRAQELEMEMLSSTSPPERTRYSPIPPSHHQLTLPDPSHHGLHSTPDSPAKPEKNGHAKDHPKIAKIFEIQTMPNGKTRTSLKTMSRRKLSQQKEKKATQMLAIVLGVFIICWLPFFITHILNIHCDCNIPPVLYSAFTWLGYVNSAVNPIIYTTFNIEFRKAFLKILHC
Chain of Gonadotropin-releasing hormone receptor (Homo sapiens) (P30968 whole entry, looked up): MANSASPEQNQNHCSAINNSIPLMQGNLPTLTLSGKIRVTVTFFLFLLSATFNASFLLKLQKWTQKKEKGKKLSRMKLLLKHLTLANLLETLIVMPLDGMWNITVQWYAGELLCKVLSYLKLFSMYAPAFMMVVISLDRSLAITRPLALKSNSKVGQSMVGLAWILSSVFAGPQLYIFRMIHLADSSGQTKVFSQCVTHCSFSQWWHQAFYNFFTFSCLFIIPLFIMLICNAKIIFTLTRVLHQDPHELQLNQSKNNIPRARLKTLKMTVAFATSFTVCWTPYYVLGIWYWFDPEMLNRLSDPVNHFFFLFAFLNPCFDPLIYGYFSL
Chain of 5-hydroxytryptamine receptor 2A (Homo sapiens) (P28223 whole entry, looked up): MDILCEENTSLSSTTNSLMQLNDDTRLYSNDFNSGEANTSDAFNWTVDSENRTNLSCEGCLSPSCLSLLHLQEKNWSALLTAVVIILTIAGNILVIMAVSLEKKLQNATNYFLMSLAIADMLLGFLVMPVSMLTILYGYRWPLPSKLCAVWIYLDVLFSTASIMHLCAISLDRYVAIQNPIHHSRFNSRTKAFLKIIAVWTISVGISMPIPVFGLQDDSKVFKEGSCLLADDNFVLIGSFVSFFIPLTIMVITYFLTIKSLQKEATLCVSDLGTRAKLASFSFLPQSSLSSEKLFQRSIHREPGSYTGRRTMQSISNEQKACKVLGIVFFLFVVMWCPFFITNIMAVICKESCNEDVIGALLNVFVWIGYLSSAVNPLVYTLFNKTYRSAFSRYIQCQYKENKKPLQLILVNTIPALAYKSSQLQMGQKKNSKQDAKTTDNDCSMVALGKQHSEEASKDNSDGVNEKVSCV
Chain of Beta-2 adrenergic receptor (Homo sapiens) (P07550 whole entry, looked up): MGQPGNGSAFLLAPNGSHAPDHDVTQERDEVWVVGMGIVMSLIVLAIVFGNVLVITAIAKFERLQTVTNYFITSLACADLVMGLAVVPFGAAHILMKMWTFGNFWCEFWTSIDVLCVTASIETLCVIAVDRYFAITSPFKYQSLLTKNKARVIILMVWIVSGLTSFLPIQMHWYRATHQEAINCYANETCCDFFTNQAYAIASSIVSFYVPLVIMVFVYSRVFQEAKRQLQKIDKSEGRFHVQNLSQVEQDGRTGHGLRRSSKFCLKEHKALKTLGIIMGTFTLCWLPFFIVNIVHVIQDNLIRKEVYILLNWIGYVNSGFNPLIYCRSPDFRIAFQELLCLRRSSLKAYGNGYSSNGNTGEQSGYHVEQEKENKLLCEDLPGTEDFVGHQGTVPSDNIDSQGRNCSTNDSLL
Chain of Muscarinic acetylcholine receptor M1 (Homo sapiens) (P11229 whole entry, looked up): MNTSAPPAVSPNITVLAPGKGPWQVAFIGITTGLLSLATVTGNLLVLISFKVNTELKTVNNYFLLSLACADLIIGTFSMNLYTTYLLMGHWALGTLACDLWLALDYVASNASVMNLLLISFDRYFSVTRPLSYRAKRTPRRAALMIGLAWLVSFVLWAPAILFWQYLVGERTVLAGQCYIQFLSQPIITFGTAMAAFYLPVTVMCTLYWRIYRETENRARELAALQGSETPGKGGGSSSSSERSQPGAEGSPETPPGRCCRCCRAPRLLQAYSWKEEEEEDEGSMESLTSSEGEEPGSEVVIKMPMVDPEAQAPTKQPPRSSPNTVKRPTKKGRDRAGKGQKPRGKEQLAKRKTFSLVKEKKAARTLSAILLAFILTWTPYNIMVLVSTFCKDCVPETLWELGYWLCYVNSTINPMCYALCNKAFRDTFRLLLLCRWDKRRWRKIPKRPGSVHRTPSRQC
Chain of KiSS-1 receptor (Homo sapiens) (Q969F8 whole entry, looked up): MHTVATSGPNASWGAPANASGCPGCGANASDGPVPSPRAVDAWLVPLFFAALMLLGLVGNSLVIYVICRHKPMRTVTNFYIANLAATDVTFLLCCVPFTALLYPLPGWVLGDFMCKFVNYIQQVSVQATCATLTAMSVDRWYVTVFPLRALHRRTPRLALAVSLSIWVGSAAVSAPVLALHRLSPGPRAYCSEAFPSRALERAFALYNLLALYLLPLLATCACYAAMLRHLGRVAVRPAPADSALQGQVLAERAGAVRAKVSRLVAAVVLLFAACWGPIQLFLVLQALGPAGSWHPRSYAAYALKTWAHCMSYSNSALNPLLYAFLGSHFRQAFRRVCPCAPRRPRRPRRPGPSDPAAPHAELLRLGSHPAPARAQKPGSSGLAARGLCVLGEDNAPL

Oc1cccc2cc3cccc(O)c3c(O)c12
not listed: [20]
inactive: all other assays above

CCNc1nc(NC(C)(C)C)nc(OC)n1
not listed: [20]
inactive: all other assays above

CNC(=O)c1ccccc1
not listed: [20]
inactive: all other assays above

CCC=CC#N
not listed: [20]
inactive: all other assays above

CC1CCc2cc(F)cc3c(=O)c(C(=O)O)cn1c23 (stereo unspecified)
not listed: [16]
inactive: all other assays above

CC(=O)OC1CCCCC1C(C)(C)C (stereo unspecified)
not listed: [20]
inactive: all other assays above

COC(=O)[C@H]1[C@H]2C[C@@H]3c4[nH]c5cc(OC)ccc5c4CCN3C[C@H]2C[C@@H](OC(=O)COc2ccc(OC)cc2)[C@@H]1OC
not listed: [17] | [18] | [20]
inactive: all other assays above
